Screens (PubChem BioAssay)
Shown are actives, neighbours in structure and some others; about 1.4% of the full set was active somewhere.
INS promoter inh – TRM-6 insulin promoter activity inhibition. hit rate 0.9% among 130,000. inhibition, % at 2 µM. AID 1273. TRM-6 cells (human fetal islet line), insulin promoter-eGFP reporter, imaging; reporter expression induced with tamoxifen;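 active = inhibition above the mean plus 3 SD, with well images judged a real hit on visual review, cut at about 60% in these data, passing the limit was not always enough; inconclusive = inhibition over the cutoff but images rejected on review; inactive = inhibition not above the cutoff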
NFkB transloc inh – blocks IL-1B driven NFkB nuclear translocation in HUVEC cells | hit rate 0.43% among 94,000 | inhibition, % at 2 µM | HUVEC IL-1B NFkB p65 nuclear translocation imaging;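 active = inhibition above about 30% together with a positive call from visual inspection of the well image, limit read from the data; inconclusive = inhibition above a set limit but visual check negative; inactive = inhibition not above a set limit, visual check negative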;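 note: nuclear over cytoplasmic p65 intensity ratio measured by imaging; 0% = IL-1B stimulated DMSO wells and 100% = unstimulated DMSO wells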
NFkB transloc pot – enhances IL-1B driven NFkB nuclear translocation | HUVEC IL-1B NFkB p65 nuclear translocation imaging | activation, % at 2 µM | hit rate 0.3% among 94,000 | AID 819;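 active = activation above 40%, about the mean plus 3 SD, also judged a hit on visual image review; inconclusive = activation above 40% but not a hit on visual review; inactive = activation not above 40% and no visual hit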;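 note: percent activation is computed from the nuclear over cytoplasmic p65 intensity ratio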
IL1B cytotox – toxic to HUVEC cells under IL-1B stimulation. cell count reduction, % at 2 µM. HUVEC cell count loss, Hoechst imaging, IL-1B stimulated. hit rate 0.41% among 94,000;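 active = cell count reduction more than 3 SD above the screen-wide mean, cut at about 70% in these data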;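 note: normalized per plate to untreated control cells as the no-loss baseline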
Numbers without * were called inactive; ? = inconclusive; . = no result shown.

SMILES	INS promoter inh	NFkB transloc inh	NFkB transloc pot	IL1B cytotox
Fc1ccccc1CNC(=S)Nc1cccc(C(F)(F)F)c1	14	.	.	.
CCOC(=O)c1nn(-c2cccc(Cl)c2)c(C)c1C(C)=O	92*	14	-14	6
COc1cc(S(=O)(=O)Nc2cccc(C)c2)ccc1N=Cc1c(C)[nH]n(-c2ccccc2)c1=O	-30	.	.	.
COc1cc(S(=O)(=O)Nc2cccc(C(=O)O)c2)c(OC)cc1Cl	.	49*	-49	88*
COC(=O)CSc1cc(C)nc2ccc(OC)cc12	-16	8	-8	10
CCc1ccc(CNC(=O)Cn2nc(-c3ccccc3)ccc2=O)cc1	20	.	.	.
COc1ccc2nc(C)cc(N3CC(C)OC(C)C3)c2c1 (stereo not given)	91*	-9	9	11
Cc1cccc(NC(=O)CN2C(=O)N/C(=C/c3cc(C)n(C)c3C)C2=O)c1	83*	.	.	.
Cc1cc(C)cc(NC(=O)C2(c3ccccc3)CC2(Cl)Cl)c1 (stereo not given)	-34	-2	2	-25
CCCc1c(O)nc(SCCN(CC)CC)[nH]c1=O	22	32*	-32	89*
Cc1cccc(NC(=O)c2cc(NC(=O)c3ccccc3)ccc2N2CCCCC2)c1	15	-6	6	-6
CC(C)NC(=O)C(=O)NCCCN1CCOCC1	21	.	.	.
Cc1ccc(S(=O)(=O)NCc2ccc(C(=O)N(C)CCC#N)cc2)cc1	.	2	-2	-61
COc1ccc(N2C(=O)C3CCCN3C2c2ccccc2F)cc1 (stereo not given)	.	-51	51*	0
CCOC(=O)CCc1c(C)n[nH]c1C	-27	.	.	.
COCc1cc(Sc2c(Cl)cccc2Cl)nc(-c2ccccc2)n1	3	-7	7	88*
Cc1ccc(C)c(OCC(=O)N2CCOCC2)c1	89*	5	-5	3
CC[N+]1(CC)CC2=Cc3c(ccc4ccccc34)CC2C1 (stereo not given)	-4	6	-6	-1
O=C(OC1CCN(c2ncc(C(F)(F)F)cc2Cl)CC1)c1cccc(C(F)(F)F)c1	.	1	-1	54
N#CCC(=O)Nc1ccc(C(=O)NCc2ccccn2)cc1	45	.	.	.
CCN(c1ccc(OC)cc1)S(=O)(=O)c1ccc2c(c1)CCN2C(=O)CCC(=O)O	0	-4	4	-14
CC(C)(C)NC(=O)c1cccc(NC(=O)c2ccc(NC(=O)c3ccco3)cc2)c1	100*	6	-6	5
CCOC(=O)C(C#N)c1ccccn1 (stereo not given)	-36	-14	14	17
COc1ccccc1-n1c(C)nnc1SCC(=O)Nc1cccc(C(C)=O)c1	50	96*	-97	80*
CSc1ccccc1NS(=O)(=O)c1ccc2c(c1)OCCO2	-78	27	-27	70*
SMILES	INS promoter inh	NFkB transloc inh	NFkB transloc pot	IL1B cytotox
C=CCn1c(COc2ccc3c(c2)CCCC3)nnc1SCC(=O)Nc1cccc(SC)c1	.	-1	1	16
CS(=O)(=O)Nn1cnc2ccccc2c1=O	-4	-20	20	-11
CC(C)CC(=O)Nc1cc([N+](=O)[O-])ccc1Cl	.	5	-5	28
O=C(NCCOc1nc(N2CCOCC2)nc(N2CCOCC2)n1)Nc1ccccc1	-23	-6	6	-25
O=C(CSc1nnc(CNc2ccc(F)cc2)o1)N1c2ccccc2Sc2ccccc21	-14	-12	12	7
O=C(Nc1ccc(Cl)cc1C(=O)N1CCOCC1)c1cccc([N+](=O)[O-])c1	-7	.	.	.
COc1ccc(NC(=O)COC(=O)CCCc2c[nH]c3ccccc23)cc1OC	-37	-10	10	4
Cc1nnc(SCc2ccon2)n1-c1ccccc1	29	1	-1	-7
CCOC(=O)N1CCC(N2C(=O)c3ccccc3C2Nc2cc(C(=O)OC)cc(C(=O)OC)c2)CC1 (stereo not given)	.	-42	42*	10
CC1CCCCC1N1CN=C(Nc2nc3ccccc3s2)NC1 (stereo not given)	50	-4	4	-13
COc1ccc(/C=N/Nc2nccnc2Cl)cc1	83*	-4	4	2
CCN(CC)c1nc(OCCNC(=O)Nc2ccccc2)nc(N(CC)CC)n1	71*	-5	5	-9
CN(C)CCCNc1oc(-c2cccc(Cl)c2)nc1C#N	-79	18	-18	-53
CCCC(=O)NC(Nc1c(C)n(C)n(-c2ccccc2)c1=O)C(Cl)(Cl)Cl (stereo not given)	-50	.	.	.
CCN(c1ccc(C)c(C)c1)S(=O)(=O)c1ccc2c(c1)CCN2C(=O)CCC(=O)O	0	-54	54*	-12
Cc1nnc(SCC(=O)Nc2ccc3c(c2)OCO3)o1	-23	9	-9	-9
COc1ccc(C2=NOC(C(=O)Nc3cc(Br)ccc3O)C2)cc1OC (stereo not given)	74*	-13	13	-28
Cc1nn(-c2ccccc2)c(C)c1N	75*	.	.	.
COC(=O)C1CCN(C(c2ccc(OC)c(OC)c2)c2sc3nc(C)nn3c2O)CC1 (stereo not given)	.	-11	11	0
Cc1ccnc(SCC(=O)c2ccc(Br)cc2)c1C#N	61*	.	.	.
